EBV LMP1 NFkB: inhibitors of Epstein-Barr LMP1-induced NF-kappaB reporter; LMP1-induced NF-kappaB luciferase reporter cells, luminescence; inhibition, % at 12.5 µM; 0.69% of 350,000 active; AID 504558; in the data active = inhibition above about 41%; inconclusive = no clear call, values can overlap the other calls
TWEAK-Fn14 inh: TWEAK-Fn14 signaling inhibition; TWEAK-stimulated Fn14 reporter cells, luciferase luminescence, 8 h; inhibition, % at 10 µM; 2% of 360,000 active; AID 1159606; in the data active = inhibition above about 50%
TROY NFkB inh: inhibitors of TROY-dependent NF-kB signaling; inhibition, % at 10 µM; 0.98% of 360,000 active; Q293 LMP1-TROYcd NF-kB luciferase reporter, 4 h;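 active = compounds whose plate-normalised and pattern-corrected inhibition of the luciferase reporter signal at the single screening dose is 50% or more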
TRPM1 prom inh: inhibitors of MITF-driven TRPM1 promoter in melanoma cells; SK-MEL-5 TRPM1 promoter luciferase, 24 h; inhibition, % at 12.5 µM; 0.83% of 330,000 active; AID 488899;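 active = mean inhibition across replicates of 60% or more, whatever share of single replicates reaches that level; inconclusive = some that reach 60%, reason not given; inactive = mean inhibition across replicates below 60%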
HIF-2a block: HIF-2a inhibition. 786-0 RCC cells HIF-2a reporter, luciferase luminescence, overnight. AID 624352. 0.72% of 360,000 active. inhibition, % at 18.8 µM;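 active = inhibition of the luminescence signal of 40% or more relative to plate controls, in a single-dose primary screen at 18.75 µM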
Shn3 inh set2: inhibitors of Schnurri-3 3'UTR reporter in osteoblasts; Clone20 osteoblast Shn3 3'UTR firefly luciferase, 24 h; inhibition, % at 12.5 µM; 0.52% of 360,000 active;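 active = mean inhibition of at least 75% with every replicate also reaching 75%; inconclusive = mean inhibition at least 75% but some replicate below; inactive = mean inhibition below 75%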
Numbers stand for hits; – = inactive; ? = inconclusive; · = not tested or not shown. This is a sample that favours compounds with a hit; in the whole collection about 3.4% have one here.

SMILES	EBV LMP1 NFkB	TWEAK-Fn14 inh	TROY NFkB inh	TRPM1 prom inh	HIF-2a block	Shn3 inh set2
CC(=O)N(C1=C(N2CCOCC2)C(=O)c2ccccc2C1=O)c1ccc(C(=O)O)cc1	–	–	–	–	64	·
CCC(c1nc2ccccc2[nH]1)n1c(-c2ccnc(Cl)c2)nc2ccccc21 (centres undefined)	·	·	·	·	–	·
CC(=O)CCSc1ncnc2sc(-c3ccccc3)cc12	–	–	–	–	–	–
COc1cc(NC(=O)COC(=O)c2n[nH]c3ccccc23)c(C)cc1[N+](=O)[O-]	–	–	–	–	–	–
Cn1ccnc1SCC(=O)NC12CC3CC(CC(C3)C1)C2	–	–	–	–	–	–
CCCn1c(N)c(C(=O)COC(=O)c2cccc(S(=O)(=O)N3CCOCC3)c2)c(=O)[nH]c1=O	–	–	–	·	–	–
N=c1c(C(=O)NCc2ccc(F)cc2)cc2c(=O)n3ccccc3nc2n1Cc1ccco1	–	95.1	58.5	–	–	–
O=C1N=C(N2CCCCC2)S/C1=C\c1ccc(Br)cc1	–	–	–	–	–	–
COc1ccc(N2C(=NC(=O)CC3CCCCC3)SC3CS(=O)(=O)CC32)cc1 (centres undefined)	–	–	–	–	–	–
CCN(C[C@H]1N[C@@](CC)(C(=O)OC)[C@H]2C(=O)N(C)C(=O)[C@@H]12)S(=O)(=O)c1ccc(OC(F)(F)F)cc1	–	–	–	–	–	–
CN1/C(=C/c2cc[n+](C)c3ccccc23)C=Cc2ccccc21	47	–	–	83	–	–
COc1cccc(N2CCN(C(=O)CCCCCNc3nc(=S)[nH]c4ccccc34)CC2)c1	–	53	70	–	–	–
COc1cc2ccccc2cc1C(=O)O	–	–	–	–	–	–
N#CCSc1nc2ccccc2c2nc3ccccc3n12	–	57	–	77	–	–
Cc1ccc(NC(=O)N2CCc3ccccc32)cc1	–	65	–	–	–	–
CCCn1nc(C(=O)Nc2nc(-c3ccccn3)cs2)c2ccccc2c1=O	–	–	–	–	–	–
COc1ccccc1N/N=C/c1ccc2c(c1)OCO2	–	60.3	–	–	–	–
C[C@H]1CN([C@@H](C)CO)C(=O)c2cccc(NS(=O)(=O)c3ccc(Cl)cc3)c2O[C@@H]1CN(C)CC1CCCCC1	–	–	–	–	–	–
O=C(CN1C(=O)C2C3C=CC(C3)C2C1=O)Nc1nc2ccccc2[nH]1 (centres undefined)	–	73	·	–	–	–
CCCn1cc(CN2CCC(Oc3ccc(C(=O)N4CCCC4)cc3)CC2)c(C)n1	–	–	–	–	–	–
COc1nc(N)nc2nc[nH]c12	–	–	–	–	–	–
OCC(O)C1OC(c2ccco2)OC(CO)C1O (centres undefined)	–	–	–	–	–	–
CC(c1ccco1)N(C(=O)c1ccccc1NS(=O)(=O)c1ccc(Cl)c([N+](=O)[O-])c1)c1ccccn1 (centres undefined)	–	–	71	–	–	–
Nc1nnnn1/N=C/c1ccccc1O	–	–	–	–	–	–
CCCCCCCCCCCCCCCC[n+]1ccc(/C=N/O)cc1	–	–	–	78	70	–
SMILES	EBV LMP1 NFkB	TWEAK-Fn14 inh	TROY NFkB inh	TRPM1 prom inh	HIF-2a block	Shn3 inh set2
N/C(=N\S(=O)(=O)c1cccs1)c1ccccc1	–	–	–	–	–	–
Nc1cc(S(=O)(=O)Nc2ccccc2Cl)ccc1N1CCCCC1	–	–	–	·	–	–
COc1ccccc1NS(=O)(=O)c1ccc2oc(SCc3ccc(C#N)cc3)nc2c1	–	58	–	–	–	–
COc1ccc(OCC(=O)Nn2c(-c3ccc(OC)cc3)nc3ccccc3c2=O)cc1	–	–	–	–	–	–
Cc1[nH]c(C(=O)N/N=C/c2ccc(C(=O)O)cc2)c(C)c1C(=O)N/N=C/c1ccc(C(=O)O)cc1	–	–	–	–	–	–
CCc1ccc(-c2cc3c(=O)n(CC(=O)NCCCN4CCN(CC)CC4)nc(C)n3n2)cc1	–	–	–	–	–	–
COc1cccc(CNC(=O)c2ccc(NS(=O)(=O)c3ccc4[nH]c(=O)[nH]c4c3)cc2)c1	–	–	–	·	–	–
Cc1c(C(=O)Oc2cccc3ccccc23)cnn1-c1ccccc1	–	73	82	–	–	–
O=C(NCCN1Cc2ccccc2C1=O)c1cccs1	–	–	–	–	–	–
COc1ccc(NC(=O)CCCC(=O)NCCc2ccc(OC)c(OC)c2)cc1	–	88.8	–	–	–	–
CC1(C)Cc2c(cnn2-c2ccc(F)cc2)C(NC(=O)CCN2CCCC2=O)C1 (centres undefined)	–	–	–	–	–	–
Cc1[nH]c(-c2ccc(F)cc2)cc1C(=O)N1CCN(c2ccc(Cl)cc2)CC1	–	89	–	–	–	–
COc1ccc(C=CC(=O)c2ccc3cc(OC)c(OC)cc3c2)cc1OC	–	67	–	·	–	–
CCn1nc(C(=O)Nc2nc(-c3ccccn3)cs2)c2ccccc2c1=O	42	–	–	·	–	–
CC(C(=O)NC(C)(C)C)n1c(-c2ccc3c(c2)OCO3)nc2ccccc21 (centres undefined)	·	·	·	·	–	·
O=C1[C@H]2[C@@H](C3CC3)N3C(=O)CN(Cc4ccccn4)C(=O)[C@@]3(Cc3ccccc3)[C@H]2C(=O)N1c1ccccc1	–	–	–	–	–	–
O=C(NC1=NCCS1)c1ccccc1	–	–	–	–	–	–
COCCNC(=O)NC(=O)CSc1nc(C)c(C)c(C)n1	–	–	–	–	–	–
COc1ccc(N2CC(O)=C(c3nc(-c4ccc(F)cc4)cs3)C2=N)cc1OC	–	–	–	–	–	–
O=C(Nc1cnc2ccccc2c1)c1ccco1	–	57	–	–	–	–
Fc1ccc(Nc2nnc(-c3ccncc3)s2)cc1Cl	·	–	–	·	–	–
C[C@@H]1CN([C@H](C)CO)C(=O)CCCn2nncc2CO[C@@H]1CN(C)S(=O)(=O)c1cccc(F)c1	–	–	–	·	–	–
COCCn1c(C)cc(C(=O)COC(=O)c2cccc(O)c2)c1C	82	96	86	–	–	–
CCCC(=O)N1CCN(c2ccc(NC(=O)c3ccc([N+](=O)[O-])o3)cc2Cl)CC1	–	–	–	90.7	90.3	95.8
CC1(C(=O)NS(=O)(=O)Cc2ccccc2C(F)(F)F)CCN1C(=O)Cc1ccsc1 (centres undefined)	·	–	–	·	–	–
Cc1nc(N2CCN(c3ccccc3)CC2)[nH]c(=O)c1CCC(C)C	–	60	–	–	–	–
O=C(CNC(=O)c1cccc(F)c1)N/N=C/c1cc(Br)ccc1OC(=O)/C=C/c1ccco1	–	–	–	67.2	–	86.9
COC(=O)C1=C(C)N(Cc2ccccc2)C(=NCc2cccc(Cl)c2)N[C@H]1c1ccccc1	–	–	–	–	–	–
CSc1cccc(CN2CCC(n3nccc3NC(=O)C3CC3)CC2)c1	56	–	–	–	–	–
